FEN1 inh = qHTS Assay for the Inhibitors of Human Flap endonuclease 1 (FEN1); 390,000 tested, 0.35% active; Potency, µM (titrated, usually from 114 µM), hits mostly inhibitors; AID 588795, 2011; Recombinant FEN1 flap cleavage, fluorescence, 15 min; P39748; also: nearly all actives have a fitted effect of over 65% in size
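Reaction started by adding substrate (50 nM final) to 10 nM enzyme after 15 min room-temperature compound preincubation. Reads at 0 and 15 min, with data normalized and fitted to a four-parameter Hill equation.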
POLI inh = qHTS for Inhibitors of Polymerase Iota. DNA polymerase iota (Homo sapiens), Q9UNA4. Pol iota fluorescent replication assay, 10 min. Potency, µM (series often up to 115 µM), usual class: inhibitors. 390,000 tested, 1% active. AID 588590, 2011
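Fluorescent replication assay read twice, at 0 min and 10 min after adding 50 nM (final) substrate. Enzyme (10 nM) and compounds were first incubated 15 min at room temperature; enzyme-free buffer wells were negative controls.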
Pol kappa inh-1 = qHTS for Inhibitors of Polymerase Kappa | purified Pol kappa, fluorescent DNA synthesis assay, 10 min | DNA polymerase kappa (Homo sapiens), Q9UBT6 | AID 588579, 2011 | Potency, µM (top dose mostly 107 µM), most hits filed as inhibitors | 400,000 tested, 0.53% active
Target sequence (Q9UBT6 whole entry, looked up): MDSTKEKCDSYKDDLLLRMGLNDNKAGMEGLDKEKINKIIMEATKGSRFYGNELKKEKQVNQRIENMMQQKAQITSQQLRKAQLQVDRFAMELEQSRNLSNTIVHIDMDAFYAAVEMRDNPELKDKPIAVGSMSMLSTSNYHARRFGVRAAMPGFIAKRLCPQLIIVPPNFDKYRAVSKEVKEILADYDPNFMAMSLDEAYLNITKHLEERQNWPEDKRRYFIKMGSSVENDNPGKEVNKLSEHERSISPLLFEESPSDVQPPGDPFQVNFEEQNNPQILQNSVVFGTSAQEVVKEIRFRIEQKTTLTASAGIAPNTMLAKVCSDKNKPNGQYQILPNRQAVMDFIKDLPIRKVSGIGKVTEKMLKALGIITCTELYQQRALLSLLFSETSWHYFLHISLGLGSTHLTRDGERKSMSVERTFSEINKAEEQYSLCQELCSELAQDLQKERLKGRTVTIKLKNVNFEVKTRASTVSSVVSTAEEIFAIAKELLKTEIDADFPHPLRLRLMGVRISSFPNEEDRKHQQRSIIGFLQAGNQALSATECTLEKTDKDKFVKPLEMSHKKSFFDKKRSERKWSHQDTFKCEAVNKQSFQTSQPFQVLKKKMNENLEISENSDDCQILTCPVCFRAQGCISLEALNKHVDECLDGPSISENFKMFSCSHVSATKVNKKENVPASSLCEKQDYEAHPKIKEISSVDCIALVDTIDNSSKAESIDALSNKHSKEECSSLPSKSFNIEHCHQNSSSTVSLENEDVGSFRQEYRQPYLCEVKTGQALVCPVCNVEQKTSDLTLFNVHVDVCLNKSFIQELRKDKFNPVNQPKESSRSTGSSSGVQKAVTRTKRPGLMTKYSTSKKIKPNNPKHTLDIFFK
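First, compounds were pin-transferred onto 10 nM Pol kappa. After 15 min at room temperature, substrate was added to 50 nM final. Fluorescence was then measured kinetically at 0 and 10 min.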
POLB inh = qHTS Assay for Inhibitors of DNA Polymerase Beta | P06746 | Pol beta primer extension/strand displacement, fluorescence kinetic | Potency, µM (highest dose often 114 µM), usual class: inhibitors | 340,000 tested, 1.3% active | AID 485314, 2010
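Homogeneous kinetic assay of primer extension and strand displacement by 10 nM Pol beta, preincubated 15 min at room temperature with compound before 50 nM substrate (final) was added. Read at 0 and 10 min; four-parameter Hill fit.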
Pol eta inh-1 = qHTS for Inhibitors of Polymerase Eta; recombinant Pol eta, fluorescent DNA replication assay; 390,000 tested, 1.2% active; Potency, µM (doses to about 114 µM), actives largely listed as inhibitors
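Fluorescent replication assay: 50 nM final substrate added after a 15 min room-temperature compound preincubation with 10 nM enzyme. Signal taken at 0 min and again at 10 min.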
PI5P4Ka inh = qHTS for Inhibitors of phosphatidylinositol 5-phosphate 4-kinase (PI5P4K). Phosphatidylinositol 5-phosphate 4-kinase type-2 alpha (Homo sapiens), P48426. PI5P4Kalpha enzyme, ADP-Glo luminescence, 60 min; active compounds read low. max response, %. 330,000 tested, 1.2% active. AID 652105, 2013; active = max response of -50% or lower; inconclusive = between -30% and -50%; inactive = -30% or higher; also: value at the top dose of about 77 µM
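Compounds were pin-transferred onto PI5P4Kalpha and substrate in HEPES pH 7.4 buffer with EGTA, CHAPS and 5% DMSO. ATP (5 microM final) started the reaction, which ran 60 minutes at room temperature before ADP-Glo detection.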
PGK validate = qHTS for inhibitors of Phosphogylcerate Kinase: Hit Validation Screen; Potency, µM (titrated, usually from 57.5 µM), hits mostly inhibitors; shares compounds with Pol kappa inh-1; 500 tested, 79% active; TbPGK coupled GAPDH assay, Kinase-Glo luminescence; AID 686980, 2013; also: nearly all actives have a fitted effect of over 65% in size
Pol iota confirm = qHTS for Inhibitors of Polymerase Iota: Confirmatory Assay for Cherry-picked Compounds; shares compounds with Pol kappa inh-1; Pol iota primer extension, TAMRA/BHQ fluorescence; Potency, µM, most hits filed as inhibitors; 1,500 tested, 77% active; AID 720496, 2013
Pol kappa inh-2 = qHTS for Inhibitors of Polymerase Kappa: Confirmatory Assay for Cherry-picked Compounds. AID 720501, 2013. purified Pol-kappa, fluorescent strand-displacement substrate. Potency, µM, hits mostly inhibitors. 920 tested, 76% active. shares compounds with Pol eta inh-1
Pol eta inh-2 = qHTS for Inhibitors of Polymerase Eta: Confirmatory Assay for Cherry-picked Compounds; Potency, µM, most hits filed as inhibitors; shares compounds with Pol eta inh-1; AID 720502, 2013; Pol eta primer extension, TAMRA/BHQ fluorescence, 10 min; 2,600 tested, 64% active
Large screens that a line does not name were inactive (follow-up assays come after a bar, where shown). Compounds with a hit are over-represented: about 2.8% of the library has one in this group of screens. Unless noted, calls follow the shape of the dose curve; as a rule, active = well fitted curve in the direction sought with a large enough effect; inconclusive = small, poorly fitted or top-dose-only effect, or another doubt; inactive = no such curve, though single readings can be large; an effect the other way counts as inactive or inconclusive.

COc1cccc(CN(C(=O)c2oc3ccccc3c2C)C2CCS(=O)(=O)C2)c1 (stereo unspecified)	none (no result: PI5P4Ka inh)
Cc1cc(C=O)c(C)n1-c1cccc(C(=O)O)c1	POLI inh 18µM, Pol kappa inh-1 79µM, POLB inh 14µM, Pol eta inh-1 4µM | Pol iota confirm 34 | Pol eta inh-2 21
Cc1ccccc1OCC(=O)OCc1cc(=O)n2nc(-c3cccs3)sc2n1	POLI inh inconclusive, POLB inh inconclusive (no result: PI5P4Ka inh)
COc1cc(/C=C2\SC(=O)N(c3cccc(Cl)c3)C2=O)cc([N+](=O)[O-])c1O	FEN1 inh 89µM, POLI inh 6.3µM, Pol kappa inh-1 inconclusive, POLB inh 6.3µM, Pol eta inh-1 inconclusive, PI5P4Ka inh -81 | PGK validate 4.6µM | Pol iota confirm 38 | Pol kappa inh-2 4.2 | Pol eta inh-2 inconclusive
O=C(O)CCCN1C(=O)/C(=C\c2ccc(-c3nc4ccccc4s3)o2)SC1=S	FEN1 inh 35.5µM, POLI inh inconclusive, Pol kappa inh-1 inconclusive, POLB inh 15.8µM, Pol eta inh-1 15.8µM | PGK validate inconclusive | Pol eta inh-2 33.8
CCSc1cc(N2CCOCC2)nc(-c2ccccc2)n1	none
Cc1nc(Nc2cccc(C(F)(F)F)c2)nc2c1C(=O)CC(C)C2 (stereo unspecified)	none
COc1ccccc1-c1nnc2sc(-c3cnccn3)nn12	POLI inh inconclusive, POLB inh inconclusive, Pol eta inh-1 44.7µM (no result: PI5P4Ka inh) | Pol iota confirm 75.2 | Pol eta inh-2 inconclusive
Cc1cn2c(N)c(/C=C3\C=Nc4ccccc43)c(=O)nc2s1	POLI inh inconclusive
O=C(NCCC(=O)N1CCN(S(=O)(=O)c2ccccc2Cl)CC1)Nc1ccccc1	none (no result: POLB inh)
Cc1ccc(C)c(N2CCN(c3nc4ccccc4c4nc(CCn5nc(C)cc5C)nn34)CC2)c1	none (no result: PI5P4Ka inh)
COc1cc(/C=N\NC(=O)c2ccc(=O)[nH]n2)cc(OC)c1OC	POLI inh 15.8µM, Pol kappa inh-1 50.1µM, POLB inh 12.6µM, Pol eta inh-1 inconclusive | Pol iota confirm 29.9 | Pol eta inh-2 47.8
CCC(=O)N(CCC(c1ccccc1)c1ccco1)Cc1cccs1 (stereo unspecified)	none
COc1cc(/C=N/NC(=O)c2cc(-c3cccn3C)n[nH]2)cc(OC)c1OC	FEN1 inh inconclusive, POLI inh 3.55µM, Pol kappa inh-1 inconclusive, POLB inh inconclusive, Pol eta inh-1 28.2µM (no result: PI5P4Ka inh) | Pol iota confirm inconclusive | Pol kappa inh-2 18.9 | Pol eta inh-2 26.9

Source: PubChem
